# Rows were chosen to be rich in hits. Some 3.3% of all compounds tested hit in one or more screens of this group.
# Sm TGR block – blocks Schistosoma mansoni thioredoxin glutathione reductase. Q962Y6. purified TGR, DTNB reduction, TNB absorbance 405 nm. Potency, µM (top dose mostly 114 µM), hits mostly inhibitors. hit rate 3% among 360,000; further: nearly all actives have a fitted effect of over 60% in size
#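 First, TGR (20 nM dispensed) and NADPH were mixed with compound. Second, a 15 min room-temperature incubation followed. Third, further NADPH and then DTNB were added to start the reaction. Finally, TNB absorbance was monitored kinetically.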
# AmpC no deterg – inhibitors of E. coli AmpC beta-lactamase without detergent. P00811. AmpC nitrocefin hydrolysis, absorbance 480 nm, 0.0001% Triton. Potency, µM (doses to about 57.1 µM), most hits filed as inhibitors. hit rate 0.52% among 330,000. AID 485341; further: nearly all actives have a fitted effect of over 20% in size
# Target sequence (P00811 whole entry, looked up): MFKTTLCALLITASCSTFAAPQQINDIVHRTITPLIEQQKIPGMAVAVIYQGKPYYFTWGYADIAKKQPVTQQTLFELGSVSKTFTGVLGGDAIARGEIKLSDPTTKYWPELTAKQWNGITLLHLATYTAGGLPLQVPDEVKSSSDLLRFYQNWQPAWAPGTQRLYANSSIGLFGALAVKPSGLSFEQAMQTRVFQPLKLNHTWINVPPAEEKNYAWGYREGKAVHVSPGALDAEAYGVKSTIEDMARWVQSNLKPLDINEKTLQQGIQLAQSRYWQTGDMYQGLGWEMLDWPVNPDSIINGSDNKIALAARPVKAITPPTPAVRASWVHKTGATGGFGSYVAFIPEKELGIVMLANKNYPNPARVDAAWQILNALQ
#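 AmpC (5.3 nM in the dispensed reagent) in 20 mM phosphate pH 7.0 with 0.01% (detergent screen) or 0.0001% Triton X-100 was preincubated with compounds for 15 min at room temperature. Nitrocefin was then added from an 800 uM solution, and hydrolysis was followed at 480 nm.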
# AmpC inh detg – AmpC beta-lactamase inhibition with detergent present; P00811; AmpC hydrolysis of nitrocefin, absorbance 480 nm, 0.01% Triton; Potency, µM (doses to about 114 µM), hits mostly inhibitors; hit rate 0.041% among 370,000; AID 485294; further: nearly all actives have a fitted effect of over 25% in size
#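 20 mM phosphate pH 7.0 + 0.01% (detergent screen) or 0.0001% Triton X-100; 5.3 nM AmpC reagent; cpd preinc 15 min RT; nitrocefin (800 uM stock) to start; A480 q20 s × 4 min; Activity was normalised to no-enzyme and no-compound control wells.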
# Numbers stand for hits; . = inactive; ? = inconclusive; / = no result given; [ ] = dose if it differs, or a comment. The call rests on the fitted dose curve; in most records, active means well fitted curve in the direction sought with a large enough effect; inconclusive means small, poorly fitted or top-dose-only effect, or another doubt; inactive means no such curve, though single readings can be large; an effect the other way counts as inactive or inconclusive.
SMILES,Sm TGR block,AmpC no deterg,AmpC inh detg
Cc1c(-c2ccccc2)nc2c(Cl)cccc2c1C(=O)OCC(=O)c1ccc(F)cc1,.,/,.
COc1c(-c2ccc([N+](=O)[O-])cc2[N+](=O)[O-])c(=O)n(C)c(=O)n1C,.,.,.
COC(=O)CC(NC(=S)NC(=O)c1ccccc1)c1ccc(Br)cc1 (stereo unspecified),?,.,.
Cc1sc2nc3ccc(NCc4ccco4)nn3c(=O)c2c1C,35µM,.,.
CC(C)=CC(=O)Nc1ccc(Cl)cc1,.,.,.
O=Cc1[nH]c2ccccc2c1N(C(=O)CCl)c1ccc([N+](=O)[O-])cc1,3.2µM,.,.
CCC(Cc1ccccc1)NS(=O)(=O)c1c(C)nc2sccn2c1=O (stereo unspecified),.,.,.
C=CCN1C(=O)N/C(=C/c2ccc(N3CCOCC3)o2)C1=O,7.1µM,.,?
O=C(/C=C/c1cccc(O)c1)c1cccnc1,?,.,.
COc1ccc(N(Cc2cccs2)C(=O)c2ccc(Br)o2)cc1,.,/,.
O=S(=O)(NCc1ccccc1)NCc1ccc(Cl)cc1Cl,.,.,.
CCOC(=O)C1(CCCc2ccccc2)CCN(CC(O)CO)CC1 (stereo unspecified),.,.,.
Cc1cc(NC(=O)COC(=O)Cn2c(C)csc2=O)ccc1Br,.,.,.
COc1ccc(NC(=O)CCC(=O)c2cccs2)cc1Cl,.,.,.
O=S(=O)(c1ccc(F)c(F)c1F)N1CCN(C(=S)Nc2ccccc2)CC1,.,.,.
O=C(O)CCNC(=O)/C(=C\c1ccco1)NC(=O)c1ccco1,?,.,?
C=CCn1cnc2c(nnn2-c2ccc(C)c(C)c2)c1=O,.,.,.
CCS(=O)(=O)c1ncc(Cl)c(C(=O)Nc2c(C(=O)c3ccc(C)cc3)oc3ccccc23)n1,.,/,.
O=C(NCc1ccc2c(c1)OCO2)c1ccc(C2SCC(=O)N2Cc2ccco2)cc1 (stereo unspecified),?,.,.
O=C(CN1CCCc2ccccc21)NCCc1ccc(Cl)cc1,.,.,.
COc1ccc(C2OC[C@H]3O[C@H](O)[C@H](NC(C)=O)[C@@H](O)[C@@H]3O2)cc1 (stereo partly specified),.,.,.
OCCN(CCO)c1ncnc2c1sc1nc(N3CCOCC3)c3c(c12)CCCC3,.,.,.
Cc1ccc(NC(=O)c2cc(S(=O)(=O)N3CCCC3)c[nH]2)c(C)c1,.,.,?
Cc1cc(C)nc(N/N=C/C2=C(N3CCOCC3)C(=C\c3ccc(Cl)cc3)/CC2)n1,31.6µM,.,?
COc1ccccc1NC(=O)/C(C#N)=C/C=C/c1ccco1,.,.,.
SMILES,Sm TGR block,AmpC no deterg,AmpC inh detg
CC(=O)Oc1cccc(N2C(=O)C3C4C=CC(C4)C3C2=O)c1 (stereo unspecified),.,.,.
Cc1nnc(NC(=O)c2cccc(F)c2)s1,.,.,.
COc1ccc(C2/C=C\CN(C(=O)C3CC3)CC(=O)N2Cc2ccc(F)cc2)cc1 (stereo unspecified),.,.,.
CCC1(c2ccccc2)NC(=O)N(CC(=O)NCc2ccccc2OC)C1=O (stereo unspecified),.,.,.
CCOc1ccccc1NC(=O)Cn1c(=O)ccc2cc(S(=O)(=O)N3CCC(C)CC3)ccc21,.,/,.
CC(=O)c1ccc(NC(=O)c2ccc3nc(-c4ccco4)c(-c4ccco4)nc3c2)cc1,0.79µM,.,.
CN(C)S(=O)(=O)N(CC(=O)NCCSc1ccc(Cl)cc1)c1ccccc1,.,/,.
Cc1ccc(N=c2c([N+](=O)[O-])nn(-c3ccc4c(c3)OCCO4)n2O)c(Cl)c1,4.5µM,.,.
Cc1nc(-c2cccc(NC(=O)c3cccc(S(=O)(=O)N4CCCC4)c3)c2)cs1,.,.,.
COc1cc(CC2C(=O)Nc3ccccc32)cc(C)c1O (stereo unspecified),39.8µM,.,.
Cc1cccc(Nc2ncc3c(n2)CC(c2ccco2)CC3=O)c1 (stereo unspecified),.,.,.
CCOc1ccc(S(=O)(=O)N(C)c2ccc(OCC(=O)Nc3nc(-c4cc(OC)ccc4OC)cs3)cc2)cc1,.,.,.
O=C1/C(=C/c2ccc(N3CCOCC3)o2)SC(=Nc2ccccc2)N1CCc1c[nH]c2ccccc12,8.9µM,.,.
CCOc1ncc(S(=O)(=O)N2CCN(CC)CC2)cc1C(=O)O,.,.,.
CC[n+]1c(/C=C/Nc2ccccc2)sc2ccccc21,.,.,?
O=C(O)CCc1ccc(-c2ccc(Cl)cc2)o1,5µM,.,.
NC(=O)c1nsc(C(=O)N(Cc2ccco2)C(C(=O)NCC2CCCO2)c2ccc(F)cc2)c1N (stereo unspecified),.,.,.
Cc1c(Cl)cccc1NC(=S)NCc1cccs1,.,.,.
Cc1cc(-c2onc3ccc(Cl)cc23)ccc1O,39.8µM,?,.
O=C(CSc1nnnn1-c1ccccc1)NC(=O)NCc1ccco1,.,.,.
Cc1cccc([C@@H]2[C@@H]3C(=O)N(Cc4ccccc4)C(=O)[C@@H]3[C@]3(Cc4ccc(Cl)cc4)C(=O)N(c4ccc(Br)cc4)C(=O)N23)c1,.,.,.
O=C(NC1CCNCC1)C1CCCCC1,.,.,.
CSc1ncc(/C=C2/C(=O)NC(=O)N(C)C2=O)cn1,1.41µM,.,.
O=C(NCc1ccco1)C(=O)NCC1OCCCN1S(=O)(=O)c1ccccc1 (stereo unspecified),.,.,.
O=C(NCc1ccccc1)c1ccc2nccnc2c1,.,.,.
SMILES,Sm TGR block,AmpC no deterg,AmpC inh detg
CC[C@]1(c2cccc(C)c2)C(=O)N(C(=O)OC)N1C(=O)OC,1.78µM,.,.
C=CCOC(=O)CSCC(NC(=O)OC(C)(C)C)C(=O)OCC (stereo unspecified),.,.,.
COc1ccc(C(=O)c2ccc(OC)c(Br)c2)cc1Br,10µM,.,?
COc1ccc(Cn2c3nc4ccccc4nc3c3c(=O)n(Cc4ccco4)cnc32)cc1,16µM,.,.
Cc1ccccc1CS(=O)(=O)c1ncc(Cl)c(C(=O)Nc2ccc(F)cc2)n1,3.5µM,.,?
Cc1ccc(C2CC(=O)Nc3cc4c(cc32)OCCO4)cc1Br (stereo unspecified),.,/,.
CCN1CCN(C(=O)C2CCN(C(=O)Nc3ccccc3)CC2)CC1,.,.,.
O=C(O)/C=C\C(=O)Nc1ccccc1C(=O)NCc1ccccc1,?,.,.
COc1ccc(Cl)c(Cn2c(NCc3ccco3)nc3c2c(=O)n(C)c(=O)n3C)c1,50µM,.,.
O=C(Cn1ncc(Cl)c(Cl)c1=O)Nc1ccc2c(c1)OCO2,45µM,.,.
c1csc(-c2nc3ccccn3c2NC2CCCCC2)c1,.,.[11.4 µM],?
CC[C@@]1(c2ccccc2)C(=O)N(C(=O)OC)N1C(=O)OC,2µM,.,.
COC(=O)CCCC1=CC2=C(c3ccccc3)C(=O)C(C)(OC(=O)C3CCCC3)C(=O)C2=CN1C1CC1 (stereo unspecified),?,.,.
Cc1cc(N2CCCC2)nc2ccc(NC(=S)NCCCOC(C)C)cc12,20µM,.,.
CN(CCC#N)C(=O)COC(=O)c1cccnc1Nc1ccccc1F,.,.[11.4 µM],.
Cc1cc(C)n(CC(=O)NC2CCCCC2C)c(=O)c1C#N (stereo unspecified),.,.,.

# Screening data: PubChem BioAssay, National Center for Advancing Translational Sciences (NCATS)
